This is a sample that favours compounds with a hit; in the whole collection about 19% have one here.
RORg inh: ROR gamma (mouse) transcription inhibition; Drosophila S2 Gal4-RORgamma UAS-luciferase reporter, 20 h; Potency, µM (doses to about 53.6 µM), inactives show at the top dose activity change, negative = inhibition, hits mostly inhibitors; hit rate 5.4% among 310,000; AID 2551; also: nearly all actives have a fitted effect of over 60% in size
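In this cell-based reporter format, copper sulfate (700 uM final) drives Gal4–ROR gamma fusion expression from a metallothionein promoter in Drosophila Schneider cells; compounds preincubated 1 hr, reporter read after 20 hr at ambient temperature.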
TDP1 cell noCPT: qHTS for Inhibitors of human tyrosyl-DNA phosphodiesterase 1 (TDP1): qHTS in cells in absence of CPT; Potency, µM (series often up to 46.2 µM), for inactives: at the highest dose activity change, negative = growth inhibition, hits mostly inhibitors; DT40 Tdp1-/- hTDP1 cells, no CPT, ATP luminescence, 48 h; AID 686978, 2013; hit rate 15% among 420,000; also: nearly all actives have a fitted effect of over 55% in size
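Chicken DT40 Tdp1-/- cells stably complemented with human TDP1 were seeded at 400 cells/well with DMSO in place of 20 nM camptothecin. After compound pinning, cells grew at least 48 hr at 37 °C; viability read by CellTiter-Glo luminescence.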
VP16 counter: counter-screen for ROR gamma inhibitors: Gal4-VP16 reporter; Drosophila S2 Gal4-VP16 UAS-luciferase, luminescence, 20 h; AID 2546; Potency, µM (doses to about 53.6 µM), for inactives: at the highest dose activity, negative = inhibition, hits mostly inhibitors; hit rate 3.5% among 310,000;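 also: Gal4-VP16 expression switched on by copper sulfate through the metallothionein promoter; nearly all actives have a fitted effect of over 50% in size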
DT40 TDP1 CPT: growth inhibition of DT40 Tdp1-/-;hTDP1 cells with camptothecin (screen for TDP1 inhibitors); chicken DT40 Tdp1-/-;hTDP1 cells + 20 nM CPT, ATP luminescence, 48 h; Potency, µM (top dose mostly 46.2 µM), for the others: at the highest dose activity change, negative = growth inhibition, hits mostly inhibitors; hit rate 12% among 420,000; AID 686979; also: nearly all actives have a fitted effect of over 55% in size
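Cell growth measured by CellTiter-Glo luminescence after a minimum 48 h, 37 C compound exposure with 20 nM CPT in Tdp1-knockout DT40 cells stably expressing hTDP1, seeded 400/well; qHTS titration format.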
TDP1 block: TDP1 (human) enzyme inhibition; Q9NUW8; recombinant TDP1, AlphaScreen DNA substrate cleavage; Potency, µM (series often up to 130 µM), for the others: top-dose activity change, negative = inhibition, most hits filed as inhibitors; hit rate 0.28% among 350,000; also: nearly all actives have a fitted effect of over 40% in size
Target sequence (Q9NUW8 whole entry, looked up): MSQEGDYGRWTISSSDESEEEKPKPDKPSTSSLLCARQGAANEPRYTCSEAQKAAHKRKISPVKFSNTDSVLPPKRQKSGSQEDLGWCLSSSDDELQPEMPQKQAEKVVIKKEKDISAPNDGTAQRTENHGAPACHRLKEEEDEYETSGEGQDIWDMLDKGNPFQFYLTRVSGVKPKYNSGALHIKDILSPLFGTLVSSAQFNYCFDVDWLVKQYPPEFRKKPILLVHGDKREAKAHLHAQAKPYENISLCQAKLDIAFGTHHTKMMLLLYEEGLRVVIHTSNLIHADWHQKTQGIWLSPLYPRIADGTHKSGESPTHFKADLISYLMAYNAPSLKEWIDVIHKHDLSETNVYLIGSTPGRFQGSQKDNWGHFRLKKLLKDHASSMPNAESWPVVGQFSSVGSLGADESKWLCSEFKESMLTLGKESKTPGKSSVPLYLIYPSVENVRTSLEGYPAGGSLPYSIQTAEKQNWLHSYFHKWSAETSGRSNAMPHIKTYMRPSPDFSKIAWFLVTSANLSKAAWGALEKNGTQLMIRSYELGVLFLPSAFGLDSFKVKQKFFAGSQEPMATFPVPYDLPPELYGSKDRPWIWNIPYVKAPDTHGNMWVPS
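Tdp1 1 nM final; 15 min RT w/ cpd; substrate 15 nM, 5 min; beads 10 ug/ml, 10 min; AlphaScreen read. Neg ctrl: no enzyme.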
Numbers without * were called inactive; ? = inconclusive; . = not tested or not shown; [ ] = dose if it differs, or a comment. Calls follow the shape of the dose curve; as a rule, active = well fitted curve in the direction sought with a large enough effect; inconclusive = small, poorly fitted or top-dose-only effect, or another doubt; inactive = no such curve, though single readings can be large; an effect the other way counts as inactive or inconclusive. % is scaled to controls: 0 for no effect and ±100 for the full control effect; potency is read from the fitted curve at half-maximal effect.

SMILES	RORg inh	TDP1 cell noCPT	VP16 counter	DT40 TDP1 CPT	TDP1 block
COc1cc(OC)c2c(-c3cccc(-c4ccc(C#N)cc4)c3)cc(=O)oc2c1	6%	4.1µM*	-6%	2.1µM*	1%[56.1 µM]
CC(=O)N(C(C)=O)c1ncn(C)c1S(=O)(=O)Nc1ccccc1	.	5%	.	2%	.
O=C(O)CC(CNC(=O)C1CCCN1C(=O)OCc1ccccc1)c1ccccc1 (configuration not stated)	1%	10%	0%	4%	.
O=C(Nc1ccc(F)c(F)c1)c1cc(S(=O)(=O)NC2CCCCCC2)ccc1F	.	21µM*	.	21µM*	5%
O=C(Nc1ccccc1)C1=C[C@H](c2csc3ccccc23)C[C@H](OCc2ccc(CO)cc2)O1	?	16µM*	16%	16µM*	6%
O=C1c2ccccc2-c2nnc(-c3ccccc3)cc21	8.9µM*	5.2µM*	11µM*	3.7µM*	4%
CC(NC(=O)c1ccc(CS(=O)(=O)c2ccc(Cl)cc2)o1)c1ccc2c(c1)OCCO2 (configuration not stated)	28%	?	-3%	-25%	2%
Cc1ccc(Cn2cccc2/C=N/NC(=S)Nc2ccc(C)cc2)cc1	0.4µM*	6.5µM*	4µM*	4.6µM*	8%
Cc1cccc(C)c1NC(=O)N1CCN(c2nc3ccccc3s2)CC1	?	?	-1%	12µM*	-2%
O=[N+]([O-])c1ccc(S(=O)(=O)Nc2nnc(C(F)(F)F)s2)cc1	8%	10%	2%	-11%	6%
O=C(c1cccc(S(=O)(=O)N2CCCc3ccccc32)c1)N1CCN(c2ccccc2)CC1	.	21µM*	.	?	0%
CCOc1ccccc1NC(=O)CSc1nc2c(sc3ccccc32)c(=O)n1CCCC(=O)NC1CCCC1	.	?	.	?	1%
COC(=O)c1ccc(CNc2ccc(C(C)=O)cc2)cc1	.	15µM*	.	?	.
CCOc1ccc(NC(=O)CSc2nnc(-c3ccncc3)n2-c2ccccc2)cc1	.	-12%	.	-1%	-4%
CC(=O)N(C(C)=O)c1nc(-c2ccccc2)cn1/N=C/c1ccccc1	23%	?	-25%	?	-3%
Cc1cc(C)n2c(Nc3c(C)cccc3C)c(-c3ccsc3)nc2n1	.	-20%	.	?	2%[12.3 µM]
Cn1c(C(=O)N2CCN(c3ncccn3)CC2)cc2c(=O)n(C)c3ccccc3c21	-42%	21µM*	6%	?	2%
Cn1c(SCC(=O)NNC(=S)Nc2ccccc2)nnc1-c1ccccc1	0.89µM*	-14%	1.4µM*	11%	.
CCC(C)(C)C1CCc2[nH]nc(C(=O)NCCNC(=O)OC(C)(C)C)c2C1 (configuration not stated)	.	?	.	?	-3%
CC(=O)Nc1ccc2nc(SCC(=O)Nc3ccc(N4CCOCC4)c(Cl)c3)sc2c1	26%	?	-8%	?	0%
Cc1cc(C)n2c(NC3CCCC3)c(-c3ccc(F)cc3)nc2n1	.	18µM*	.	?	.
Cc1ccccc1C(=O)N(CC(=O)Nc1sc(C)c(C)c1C(N)=O)C1CCCC1	29%	15µM*	13%	?	-3%
Nc1ccc(/C=C/c2ccc3cccnc3c2)cc1	.	16µM*	.	?	.
COc1ccc(Oc2coc3cc(OC(=O)c4cccs4)ccc3c2=O)cc1	6%	-28%	5%	-21%	-2%
S=C(c1ccc(Br)cc1)N1CCCC1	-14%	-10%	2%	3%	.
SMILES	RORg inh	TDP1 cell noCPT	VP16 counter	DT40 TDP1 CPT	TDP1 block
CCCCN(CC)CCCNC(=O)CS(=O)(=O)Cc1nc(-c2ccc(C)cc2)oc1C	.	21µM*	.	?	3%
Cc1ccc2nc(-c3ccc(NC(=O)COC(=O)c4ccc([N+](=O)[O-])o4)cc3)sc2c1	0.1µM*	-23%	5µM*	-28%	3%
CC(C)(C)c1ccc(OCCSc2nc(-c3cccs3)nc3cc(=O)[nH]n23)cc1	.	?	.	18µM*	5%
Cn1ncc(Br)c1C(=O)N1CCOCC1	-18%	-3%	1%	-19%	5%
CNC(=S)Nc1ccccc1-c1ccccc1	11µM*	?	?	-18%	5%
Cc1ccc(C)c(CN2C(=O)c3ccccc3S(=O)c3ccc(C(=O)NCCc4ccc(Cl)cc4)cc32)c1 (configuration not stated)	.	7.3µM*	.	13µM*	2%
Cn1c(Cn2cnc3ccccc32)nnc1SCC(=O)CC(=O)Nc1ccccc1	?	-29%	-7%	2%	5%
N=C1SC(CC(=O)Nc2ccc([N+](=O)[O-])cc2)C(=O)N1c1ccccc1 (configuration not stated)	?	?	10%	0%	8%
Cc1nc(/N=C(\N)Nc2ccccc2)nc2ccccc12	-26%	.	5%	.	0%
Cc1ccc(C(=O)Nc2ccccn2)cc1S(=O)(=O)N1CCOCC1	.	6%	.	1%	-1%
COc1ccc(C2C(C(C)=O)=C(O)C(=O)N2CCN(C)C)cc1OC (configuration not stated)	8%	.	-3%	.	4%
c1ccc(Cn2c(SCc3nc4ccccc4s3)nnc2-c2ccco2)cc1	-33%	?	11%	15µM*	4%
CC(C)[C@H](NC(=O)c1ccc(Cl)c([N+](=O)[O-])c1)C(=O)NCc1ccc(F)cc1	?	-14%	-7%	-29%	5%
COc1cc(/C=N/n2cnnc2)ccc1Oc1nc(Cl)ncc1F	?	?	?	16µM*	8%
COc1cccc(/C=C(/C(=O)OCC(N)=O)c2ccccc2)c1	-23%	-26%	5%	-2%	3%
Oc1ccc(-c2csc(Nc3ccccn3)n2)cc1O	5.6µM*	2.6µM*	6.3µM*	5.2µM*	2%
Cc1ccc(S(=O)(=O)n2cnc3cc([N+](=O)[O-])ccc32)cc1C	14%	-25%	-5%	-13%	5%
Nc1ccc(C#Cc2ccc3sc4ccccc4c(=O)c3c2)cc1	.	-29%	.	-6%	.
CCn1cc(-c2ccccc2)c(C(=O)O)c1-c1ccc(OC)cc1	.	-22%	.	1%	0%
CC(=NNC(=S)N1CCCCC1)c1ccccn1	.	0.0082µM*	.	0.026µM*	.
CCn1ncc(Cl)c1C(=O)Nc1cc([N+](=O)[O-])ccc1OC	1%	-1%	-4%	10%	1%
Cc1cc(C)n(CC(C)NCc2cn[nH]c2-c2cccc3ccccc23)n1 (configuration not stated)	45%	18µM*	1%	?	2%
COc1ccc(NC(=S)NCCc2c[nH]c3ccccc23)c(OC)c1	7.9µM*	?	?	?	-4%
COC(=O)c1cccc2c1NC(=O)C2=O	2%	21µM*	4%	-3%	3%
Cc1cc(C(=O)Nc2ccccn2)cs1	11µM*	?	?	-5%	2%
CCn1c(=O)c(C(=O)NNS(=O)(=O)c2ccc(NC(=O)OC)cc2)c(O)c2ccccc21	-18%	-1%	13%	2%	8%

Screens deposited in PubChem BioAssay by National Center for Advancing Translational Sciences (NCATS).
